Measured values taken from PubChem BioAssay (NCI).
The panel holds about 83,000 compounds, 20% with a hit somewhere; the sample as a whole holds those more often.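 Treatment: one concentration, 48 hours, 96-well format. Scoring: percent growth, with anything below 10 considered active.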 The source made the active and inactive calls.

What was measured:
Experiment in all cases: NCI-60 one-dose screen, 48 h (100 = growth as untreated, 0 = no growth, -100 = all killed)
Conditions in all cases: 10 µM unless noted
DU-145 prostate = tested on: DU-145 prostate
K-562 leukemia = tested on: K-562 leukemia
MALME-3M melanoma = tested on: MALME-3M melanoma
MDA-MB-231 breast = tested on: MDA-MB-231 breast
RXF 393 renal = tested on: RXF 393 renal
SF-268 CNS = tested on: SF-268 CNS
SF-295 CNS = tested on: SF-295 CNS
SF-539 CNS = tested on: SF-539 CNS
UACC-257 melanoma = tested on: UACC-257 melanoma
M14 melanoma = tested on: M14 melanoma
HCT-15 colon = tested on: HCT-15 colon
HT29 colon = tested on: HT29 colon
SNB-75 CNS = tested on: SNB-75 CNS
SNB-19 CNS = tested on: SNB-19 CNS
U251 CNS = tested on: U251 CNS
PC-3 prostate = tested on: PC-3 prostate
SK-MEL-5 melanoma = tested on: SK-MEL-5 melanoma
UACC-62 melanoma = tested on: UACC-62 melanoma
LOX IMVI melanoma = tested on: LOX IMVI melanoma
SK-MEL-28 melanoma = tested on: SK-MEL-28 melanoma

Measured: growth

COc1ccc(OC)c(NC(=O)CCCCCCNC(=O)C(O)(O)C(F)(F)F)c1
active: RXF 393 renal 1.79%
inactive: DU-145 prostate 34.9% | K-562 leukemia 19.4% | MALME-3M melanoma 24.9% | MDA-MB-231 breast 61.6% | SF-268 CNS 55% | SF-295 CNS 20.6% | SF-539 CNS 46% | UACC-257 melanoma 41.2% | M14 melanoma 46.8% | HCT-15 colon 59.4% | HT29 colon 23.6% | SNB-75 CNS 56.1% | SNB-19 CNS 63.5% | U251 CNS 41.8% | PC-3 prostate 51.4% | SK-MEL-5 melanoma 16.6% | UACC-62 melanoma 13% | LOX IMVI melanoma 32.3% | SK-MEL-28 melanoma 35.6%

NS(=O)(=O)c1nnc(/N=C/c2c(O)[nH]c3ccccc23)s1
inactive: DU-145 prostate 114% | K-562 leukemia 110% | MALME-3M melanoma 109% | MDA-MB-231 breast 92.3% | RXF 393 renal 118% | SF-268 CNS 102% | SF-295 CNS 99.2% | SF-539 CNS 96.3% | UACC-257 melanoma 107% | M14 melanoma 94% | HCT-15 colon 102% | HT29 colon 105% | SNB-75 CNS 81.2% | SNB-19 CNS 105% | U251 CNS 99.9% | PC-3 prostate 89.3% | SK-MEL-5 melanoma 98.5% | UACC-62 melanoma 97% | LOX IMVI melanoma 100% | SK-MEL-28 melanoma 114%

COc1ccc2c(c1)c(-c1nnc(N)nc1-c1c[nH]c3ccc(F)cc13)cn2C
inactive: DU-145 prostate 70.4% | K-562 leukemia 11.9% | MALME-3M melanoma 75.7% | MDA-MB-231 breast 73.7% | RXF 393 renal 47.8% | SF-268 CNS 54.2% | SF-295 CNS 33% | SF-539 CNS 40.5% | UACC-257 melanoma 62.5% | M14 melanoma 32.8% | HCT-15 colon 27.7% | HT29 colon 11.1% | SNB-75 CNS 24.3% | SNB-19 CNS 45.2% | U251 CNS 34.5% | PC-3 prostate 51.2% | SK-MEL-5 melanoma 35.4% | UACC-62 melanoma 35.9% | LOX IMVI melanoma 42.7% | SK-MEL-28 melanoma 67.5%

C/C(=N\NC(=O)Nc1ccccc1)c1nnn(-c2ccc([N+](=O)[O-])cc2)c1C
inactive: DU-145 prostate 105% | K-562 leukemia 113% | MALME-3M melanoma 108% | MDA-MB-231 breast 106% | RXF 393 renal 78.2% | SF-268 CNS 103% | SF-295 CNS 108% | SF-539 CNS 99.9% | UACC-257 melanoma 108% | M14 melanoma 105% | HCT-15 colon 105% | HT29 colon 116% | SNB-75 CNS 100% | SNB-19 CNS 100% | U251 CNS 102% | PC-3 prostate 99.7% | SK-MEL-5 melanoma 99.6% | UACC-62 melanoma 99.6% | LOX IMVI melanoma 102% | SK-MEL-28 melanoma 106%
